Experimental data taken from the supplement of paper PMC10849652.
Of roughly 7,900 targets only a part is listed; those with a hit were picked by preference. About 0.6% of all pairs of compound and target were hits.

Key:
Experiment in all cases: log2 fold change, soluble protein after heating vs DMSO (PISA); higher = thermal stabilisation; K562 cells, 10 uM, 30 min; active = over 0.2 and 3.5 SD of the protein, either way, in both replicates (recomputed)
[1] = compound: CCCc1cc(C)[nH]c(=O)c1CNC(=O)c1cc(-c2ccnc(N3CCN(C)CC3)c2)cc2c1cnn2C(C)C
Method in brief: (§1)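 Soluble protein was quantified by TMTpro 16plex LC-MS/MS after channel sums were equalised. It was obtained as the supernatant after 21,000xg for 90 min from pooled aliquots of K562 cells (2×10^6 cells/mL, 10 μM compound, 30 min) heated for 3 min across 48°C-58°C and extracted in PBS with 0.5% NP-40 at 4°C. Thermal stability values are relative to control samples and come from duplicates. They are given as log2 fold changes.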

[2] = compound: CC1=C(C=C(C=C1)NC(=O)C2=CC(=CC=C2)C(C)(C)C#N)NC3=CC4=C(C=C3)N=CN(C4=O)C
Method in brief: as §1

[3] = compound: CC1=CC=C(C=C1)SC2=C3C=C(SC3=CN=C2)C(=O)N
Method in brief: as §1

[4] = compound: CC1=NC(=CC=C1)C2=C(N=C(N2)C(C)(C)C)C3=CC4=NC=CN=C4C=C3
Method in brief: as §1

Nexturastat A = compound: CCCCN(Cc1ccc(C(=O)NO)cc1)C(=O)Nc1ccccc1 [Nexturastat A]
Method in brief: as §1

[5] = compound: CCCS(=O)(=O)Nc1ccc(F)c(C(=O)c2c[nH]c3ncc(Cl)cc23)c1F
Method in brief: as §1

givinostat = compound: CCN(CC)Cc1ccc2cc(COC(=O)Nc3ccc(C(=O)NO)cc3)ccc2c1 [givinostat]
Method in brief: as §1

barasertib = compound: CCN(CCCOc1ccc2c(Nc3cc(CC(=O)Nc4cccc(F)c4)[nH]n3)ncnc2c1)CCOP(=O)(O)O [barasertib]
Method in brief: as §1

Measured: log2 fold change

EHBP1 (UniProt Q8NDI1)
UniProt Q8NDI1, sequence (Q8NDI1 whole entry, looked up): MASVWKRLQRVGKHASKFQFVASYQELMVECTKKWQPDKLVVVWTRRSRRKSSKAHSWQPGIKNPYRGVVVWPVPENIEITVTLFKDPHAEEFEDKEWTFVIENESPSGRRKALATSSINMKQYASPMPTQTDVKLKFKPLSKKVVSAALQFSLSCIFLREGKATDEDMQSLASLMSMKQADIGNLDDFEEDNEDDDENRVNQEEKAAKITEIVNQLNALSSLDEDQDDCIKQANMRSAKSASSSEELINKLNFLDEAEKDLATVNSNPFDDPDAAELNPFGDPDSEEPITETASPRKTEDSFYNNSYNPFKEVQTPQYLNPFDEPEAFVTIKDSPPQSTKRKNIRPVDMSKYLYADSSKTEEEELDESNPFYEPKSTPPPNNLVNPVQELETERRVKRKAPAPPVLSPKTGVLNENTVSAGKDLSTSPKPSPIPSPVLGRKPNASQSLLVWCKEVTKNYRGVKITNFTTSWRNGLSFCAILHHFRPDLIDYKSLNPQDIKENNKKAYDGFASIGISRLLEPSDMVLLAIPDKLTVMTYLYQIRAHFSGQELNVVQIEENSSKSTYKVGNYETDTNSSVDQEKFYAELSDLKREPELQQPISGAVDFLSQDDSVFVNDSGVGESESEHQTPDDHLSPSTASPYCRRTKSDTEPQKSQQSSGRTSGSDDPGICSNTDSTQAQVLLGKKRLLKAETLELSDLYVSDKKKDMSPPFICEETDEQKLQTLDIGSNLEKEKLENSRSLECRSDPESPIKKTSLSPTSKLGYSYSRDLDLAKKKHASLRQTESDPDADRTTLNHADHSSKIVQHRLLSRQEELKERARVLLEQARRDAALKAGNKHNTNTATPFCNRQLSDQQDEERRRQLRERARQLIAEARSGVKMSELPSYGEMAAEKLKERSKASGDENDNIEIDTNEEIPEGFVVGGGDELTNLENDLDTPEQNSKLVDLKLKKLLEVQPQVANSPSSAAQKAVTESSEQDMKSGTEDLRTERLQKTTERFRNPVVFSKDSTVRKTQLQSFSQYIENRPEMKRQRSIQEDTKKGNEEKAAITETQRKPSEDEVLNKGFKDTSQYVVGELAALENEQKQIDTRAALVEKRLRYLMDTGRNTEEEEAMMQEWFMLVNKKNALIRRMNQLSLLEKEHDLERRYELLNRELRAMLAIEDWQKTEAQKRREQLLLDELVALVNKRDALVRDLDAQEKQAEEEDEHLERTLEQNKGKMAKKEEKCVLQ
inactive: [1] -0.028

ENTPD7 (UniProt Q9NQZ7)
UniProt Q9NQZ7, sequence (Q9NQZ7 whole entry, looked up): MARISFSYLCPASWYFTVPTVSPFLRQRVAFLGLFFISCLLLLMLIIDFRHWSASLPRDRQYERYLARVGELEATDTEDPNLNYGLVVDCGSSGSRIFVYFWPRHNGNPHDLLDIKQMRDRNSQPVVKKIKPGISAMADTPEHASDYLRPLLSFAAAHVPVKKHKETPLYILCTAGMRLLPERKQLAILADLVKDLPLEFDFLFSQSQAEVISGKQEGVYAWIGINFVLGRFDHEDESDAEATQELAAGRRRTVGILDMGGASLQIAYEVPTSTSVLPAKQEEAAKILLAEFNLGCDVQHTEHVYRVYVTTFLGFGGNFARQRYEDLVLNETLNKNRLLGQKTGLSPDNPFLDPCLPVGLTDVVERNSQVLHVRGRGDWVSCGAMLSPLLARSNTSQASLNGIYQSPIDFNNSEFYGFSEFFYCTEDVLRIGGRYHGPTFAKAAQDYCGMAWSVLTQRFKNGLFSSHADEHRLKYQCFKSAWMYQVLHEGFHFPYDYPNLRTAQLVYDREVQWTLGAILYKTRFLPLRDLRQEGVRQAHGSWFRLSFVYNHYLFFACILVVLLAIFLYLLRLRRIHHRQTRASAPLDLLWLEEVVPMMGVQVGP
inactive: [2] -0.033 | [3] 0.012 | [4] 0.142 | Nexturastat A 0.047 | [5] -0.1 | [1] -0.068 | givinostat 0 | barasertib -0.009

EID1 (UniProt Q9Y6B2)
UniProt Q9Y6B2, sequence (Q9Y6B2 whole entry, looked up): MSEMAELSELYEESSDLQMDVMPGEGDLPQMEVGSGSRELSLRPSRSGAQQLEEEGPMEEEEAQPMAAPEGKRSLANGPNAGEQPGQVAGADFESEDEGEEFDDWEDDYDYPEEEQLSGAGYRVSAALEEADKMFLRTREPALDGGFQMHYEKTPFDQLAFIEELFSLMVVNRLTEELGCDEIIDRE
inactive: [2] -0.047 | [3] 0.019 | Nexturastat A 0.18 | [5] -0.107 | [1] 0.135 | givinostat -0.134
